34 molecules from PubChem BioAssay (NCATS) can be followed below.

Inconclusive results are not listed. Entries that show only a call come without a potency. Activity calls are given as the source filed them. Unless noted, the call rests on the fitted dose curve.

Sequence of Flap endonuclease 1 (Homo sapiens) (P39748 whole entry, looked up, the tested form may be a part): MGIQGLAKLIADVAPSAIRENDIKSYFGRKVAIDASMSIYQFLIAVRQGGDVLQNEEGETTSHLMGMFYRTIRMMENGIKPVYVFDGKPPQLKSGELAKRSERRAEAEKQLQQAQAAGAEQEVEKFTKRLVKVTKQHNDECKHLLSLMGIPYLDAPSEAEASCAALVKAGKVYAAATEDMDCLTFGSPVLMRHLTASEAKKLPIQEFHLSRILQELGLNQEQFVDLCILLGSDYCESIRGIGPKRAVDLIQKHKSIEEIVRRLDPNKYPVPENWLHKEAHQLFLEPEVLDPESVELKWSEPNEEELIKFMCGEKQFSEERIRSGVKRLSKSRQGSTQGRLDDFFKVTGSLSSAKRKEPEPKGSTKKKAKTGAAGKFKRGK
Sequence of M-phase phosphoprotein 8 (Homo sapiens) (Q99549 whole entry, looked up): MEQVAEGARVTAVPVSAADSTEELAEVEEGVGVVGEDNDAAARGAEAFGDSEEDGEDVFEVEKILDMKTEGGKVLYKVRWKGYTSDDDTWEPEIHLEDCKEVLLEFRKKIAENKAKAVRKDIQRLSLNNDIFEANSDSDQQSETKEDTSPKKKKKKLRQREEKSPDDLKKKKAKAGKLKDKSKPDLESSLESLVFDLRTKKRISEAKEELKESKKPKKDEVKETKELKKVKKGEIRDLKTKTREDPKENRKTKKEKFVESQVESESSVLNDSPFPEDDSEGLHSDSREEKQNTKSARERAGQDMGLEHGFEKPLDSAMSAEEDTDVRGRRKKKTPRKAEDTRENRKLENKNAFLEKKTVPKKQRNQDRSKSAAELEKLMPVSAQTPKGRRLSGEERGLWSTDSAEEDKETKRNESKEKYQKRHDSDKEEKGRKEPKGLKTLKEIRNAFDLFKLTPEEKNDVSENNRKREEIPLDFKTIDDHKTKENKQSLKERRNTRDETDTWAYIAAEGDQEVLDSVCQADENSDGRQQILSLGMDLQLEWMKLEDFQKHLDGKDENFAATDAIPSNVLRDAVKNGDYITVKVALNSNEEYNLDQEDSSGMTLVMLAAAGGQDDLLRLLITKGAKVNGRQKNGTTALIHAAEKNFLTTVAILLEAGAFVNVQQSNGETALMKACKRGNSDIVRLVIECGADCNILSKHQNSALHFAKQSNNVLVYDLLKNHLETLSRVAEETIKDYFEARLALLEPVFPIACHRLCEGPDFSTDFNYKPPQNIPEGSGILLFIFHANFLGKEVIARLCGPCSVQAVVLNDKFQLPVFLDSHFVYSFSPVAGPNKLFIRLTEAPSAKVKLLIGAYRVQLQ

Tested on in one experiment: not listed separately
Nature of the experiment: Validation screen for inhibitors of Lassa infection (AID 463096). Further: potency means the concentration at half of the fitted maximal effect. The note with it: Lassa virus infection, cell-based; series mostly up to 46.1 µM.
On to `CCCCNc1c(C(=O)OCC)c(C)nc2c1cnn2CC`, for which the Potency result is “inactive”.

As for `C[n+]1cc2c3c(ccc2c2ccc4cc5c(cc4c21)OCO5)OCO3`, the Potency was 2 µM (active).

`COC(=O)C1=C(C)NC(C)=C(C(=O)OC)C1c1ccccc1[N+](=O)[O-]`: the Potency result is “inactive”.

Consider `C[N+](C)(C)CCOC(=O)CCC(=O)OCC[N+](C)(C)C`, for which the Potency result is “inactive”.

Regarding `Brc1c(NC2=NCCN2)ccc2nccnc12`, the Potency result was “inactive”.

In the case of `C(=C\c1ccccc1)/CN1CCN(C(c2ccccc2)c2ccccc2)CC1`, the Potency result is “inactive”.

With `Nc1ccn([C@H]2CC[C@@H](CO)O2)c(=O)n1`, the Potency result is “inactive”.

Consider `CNC(=O)Oc1ccc2c(c1)[C@]1(C)CCN(C)[C@@H]1N2C`, for which the Potency result was “inactive”.

With `OCCN1CCN(CCCN2c3ccccc3C=Cc3ccccc32)CC1`, the Potency result was “inactive”.

Take `Cc1cc(C(C)(C)C)c(O)c(C)c1CC1=NCCN1`: the Potency entry was “inactive”.

With `C#CCN(C)Cc1ccccc1`, the Potency result is “inactive”.

Regarding `NS(=O)(=O)c1cc2c(cc1Cl)NC(C1CC3C=CC1C3)NS2(=O)=O` (stereo not given), the Potency result is “inactive”.

For `CC(=O)OCC1=C(C(=O)O)N2C(=O)[C@@H](NC(=O)CSc3ccncc3)[C@H]2SC1`, the Potency result was “inactive”.

In the case of `C[C@]12CC[C@@H]3c4ccc(O)cc4CC[C@H]3[C@@H]1CCC2=O`, the Potency entry is “inactive”.

Consider `NC(N)=NCCC[C@H](N)C(=O)O`, for which the Potency result is “inactive”.

For the molecule `c1cc(CN2CCCCC2)cc(OCCCNc2nc3ccccc3s2)c1`, the Potency result is “inactive”.

Consider `N[C@@H](Cc1c[nH]c2ccc(O)cc12)C(=O)O`, for which the Potency result was “inactive”.

As for `COc1cc2c(cc1OC)-c1cc(=Nc3c(C)cc(C)cc3C)n(C)c(=O)n1CC2`, the Potency result is “inactive”.

Regarding `CN1CCC(=C2c3ccccc3CC(=O)c3sccc32)CC1`, the Potency entry is “inactive”.

For the molecule `Cc1cc(C(C)(C)C)cc(C)c1CC1=NCCN1`, the Potency entry is “inactive”.

In the case of `CN(C)C/C=C(/c1ccc(Br)cc1)c1cccnc1`, the Potency result was “inactive”.

`CC1=C(CC(=O)O)c2cc(F)ccc2/C1=C\c1ccc(S(C)=O)cc1` (stereo not given): the Potency result is “inactive”.

For `Cc1ccc(C(=O)Nc2ccc(S(=O)(=O)O)c3cc(S(=O)(=O)O)cc(S(=O)(=O)O)c23)cc1NC(=O)c1cccc(NC(=O)Nc2cccc(C(=O)Nc3cc(C(=O)Nc4ccc(S(=O)(=O)O)c5cc(S(=O)(=O)O)cc(S(=O)(=O)O)c45)ccc3C)c2)c1`, the Potency result was “inactive”.

In the case of `CN(C)CC[C@@H](c1ccc(Cl)cc1)c1ccccn1`, the Potency entry is “inactive”.

Turning to `OC(CN1CCC(Cc2ccc(F)cc2)CC1)c1ccc(Cl)cc1` (stereo not given), the Potency result is “inactive”.

As for `COc1ccccc1N1CCN(CCCNc2cc(=O)n(C)c(=O)n2C)CC1`, the Potency result was “inactive”.

For the molecule `Fc1ccc(C(c2ccc(F)cc2)N2CCN(C/C=C/c3ccccc3)CC2)cc1`, the Potency result is “inactive”.

Turning to `CN(C)C(=O)Oc1cccc([N+](C)(C)C)c1`, the Potency entry is “inactive”.

Consider `C[N+](C)(C)CCCCCCCCCC[N+](C)(C)C`, for which the Potency entry was “inactive”.

Regarding `COc1ccc(CN(CCN(C)C)c2ccccn2)cc1`, the Potency entry was “inactive”.

As for `CCN(CC)CCOCCOC(=O)C1(c2ccccc2)CCCC1`, the Potency result was “inactive”.

In the case of `CCCN(CCC)C(=O)C(CCC(=O)O)NC(=O)c1ccccc1` (stereo not given), the Potency entry was “inactive”.

For another experiment, the target named is Flap endonuclease 1 (Homo sapiens) (UniProt P39748). Nature of the experiment: qHTS Validation Assay for the Inhibitors of Human Flap endonuclease 1 (FEN1) (AID 488816; active means well fitted curve in the direction sought with a large enough effect; an effect the other way counts as inactive or inconclusive). The note with it: FEN1 nuclease activity, fluorogenic DNA substrate; series mostly up to 57.1 µM. An excerpt:
The major human flap endonuclease FEN1 is an efficient structure-specific enzyme that recognizes and cleaves a 5'-unannealed DNA flap. It belongs to the RAD2 family nucleases, which are involved in DNA metabolism and are highly conserved in prokaryotes and eukaryotes. FEN1 is a key enzyme in DNA replication, repair and maintenance of genomic stability. 5'-flap removal by FEN1 is critical for Okazaki fragment processing during lagging strand DNA synthesis, long-patch base excision repair (LP BER), and regulating or facilitating recombination events. […] Deletion of the yeast FEN1 gene, i.e. rad27, results in an increased frequency of short DNA (3-32 bp) repeats, micro- and mini-satellite formation, trinucleotide repeat expansion, spontaneous recombination events, and a severe growth defect in association with cell cycle arrest in late S/G2 phase. […] Cells from fen1-/- blastocysts show increased apoptotic cell death after ionizing radiation treatment, and chicken cells lacking the fen1 gene are hypersensitive to DNA alkylating agents, e.g. methylmethane sulfonate (MMS) and N-methyl-N'-nitro-N-nitrosoguanidine (MNNG), as well as hydrogen peroxide.
FEN1 is found to be increased in many human cancers, including lung, brain cancer, gastric cancer, prostate cancer, pancreatic cancer and breast cancer. […] In particular, elevation of FEN1 in hormone refractory human prostate cancer cells correlates with resistant to various anticancer agents including ionizing radiation, doxorubicin, paclitaxel and vinblastine.
Three uL of reagents (buffer in column 3 and 4 as negative control and 10 nM FEN1 in columns 1, 2, and 5-48) were dispensed into 1,536-well black solid-bottomed plate. Compounds (23 nL) were transferred via Kalypsys pin tool equipped with 1536-pin array (10 nL slotted pins, V&P Scientific, San Diego, CA). The plates were then incubated for 15 min at room temperature, and 1 uL substrate (50 nM final concentration) were added to start the reaction read twice at 0 min read and 15 min on ViewLux reader. Throughout the screen, reagent bottle and all liquid lines were chilled and made light-tight to minimize reagent degradation. All screening operations were performed on a fully integrated robotic system (Kalypsys, San Diego, CA) containing one RX-130 and two RX-90 anthropomorphic robotic arms (Staubli, Duncan, SC). Library plates were screened starting from the lowest and proceeding to the highest concentration, and a "double-dipping" step of the highest concentration was required to access higher concentrations of compounds. Vehicle-only plates, with DMSO being pin-transferred to the entire column 5-48 compound area, were inserted uniformly at the beginning and the end of each library in order to monitor for and record any shifts in the background, which can be affected by reagent dispensers or loss in enzyme activity overtime. Screening data was corrected, normalized, and concentration-effect relationships were derived by using publicly-available curve fitting algorithms developed in-house (http://ncgc.nih.gov/pub/openhts). A four parameter Hill equation was fitted to the concentration-response data by minimizing the residual error between the modeled and observed responses.
As for `Brc1c(NC2=NCCN2)ccc2nccnc12`, the result was inactive.

With `CCOC(=O)Nc1ccc(NCc2ccc(F)cc2)nc1N`, the molecule was called inactive.

For `NC(N)=NCCC[C@H](N)C(=O)O`, the call was inactive.

On to `C[N+](C)(C)CCCCCCCCCC[N+](C)(C)C`, for which the molecule was classed as inactive.

The target of a further experiment is M-phase phosphoprotein 8 (Homo sapiens) (UniProt Q99549). Nature of the experiment: qHTS Validation Assay for Inhibitors for MPP8 Chromodomain Interactions with Methylated Histone Tails (AID 488949; active means well fitted curve in the direction sought with a large enough effect; an effect the other way counts as inactive or inconclusive; further: nearly all actives have a fitted effect of over 55% in size; further: potency means the concentration at half of the fitted maximal effect). Particulars: AlphaScreen MPP8 binding to H3K9me3 peptide; series mostly up to 114 µM. In outline:
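Chemiluminescent proximity assay: histidine-tag capture via nickel acceptor beads, biotin peptide via streptavidin donor beads. Protein and peptide each at 50 nM, pH 7.4, with 30 min incubations at room temperature for complex formation, compound exposure and bead binding.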
As for `COC(=O)C1=C(C)NC(C)=C(C(=O)OC)C1c1ccccc1[N+](=O)[O-]`, the Potency is 39.8 µM (active).

For `CNC(=O)Oc1ccc2c(c1)[C@]1(C)CCN(C)[C@@H]1N2C`, the Potency entry is “inactive”.

For `CN1C[C@H](C(=O)N[C@]2(C)O[C@@]3(O)[C@@H]4CCCN4C(=O)[C@H](Cc4ccccc4)N3C2=O)C[C@@H]2c3cccc4[nH]cc(c34)C[C@H]21`, the Potency result is “inactive”.

On to `Cc1cc(C(C)(C)C)cc(C)c1CC1=NCCN1`, for which the Potency result was “inactive”.
